rCAG RNA binder = molecules binding r(CAG) RNA repeats. AID 651821. r(CAG) RNA repeat, TO-PRO-1 dye displacement fluorescence. 1.3% of 370,000 active. inhibition, % at 3 µM;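 active means inhibition above the plate cutoff, the mean of all test compounds on that plate plus 3 SD, cut at about 35% in these data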;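 further: 0% = DMSO alone and 100% = 100 µM mitoxantrone as full dye displacement; higher means more dye released from RNA so lower well fluorescence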
LANA-H2A inh = blocks KSHV LANA binding to histone H2A/H2B | Q9QR71 | inhibition, % (test concentration not listed) | 0.6% of 320,000 active | cell-free LANA-H2A/H2B peptide, fluorescence polarization; in the data active means inhibition mostly above about 10%, no sharp cut-off; inactive means mostly below about 6.7%
ABHD5-PLIN5 inh = inhibitors of human ABHD5-perilipin-5 interaction; Q00G26+Q8WTS1; Split G. princeps luciferase complementation, luminescence, 4 h; inhibition, % at 4 µM; 0.78% of 360,000 active; AID 602281;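 active means inhibition above the mean inhibition across every tested compound plus 3 SD, cut at about 22% in these data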;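 further: 0% = DMSO only wells and the 100% control is not disclosed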
Target sequence (Q00G26 whole entry, looked up): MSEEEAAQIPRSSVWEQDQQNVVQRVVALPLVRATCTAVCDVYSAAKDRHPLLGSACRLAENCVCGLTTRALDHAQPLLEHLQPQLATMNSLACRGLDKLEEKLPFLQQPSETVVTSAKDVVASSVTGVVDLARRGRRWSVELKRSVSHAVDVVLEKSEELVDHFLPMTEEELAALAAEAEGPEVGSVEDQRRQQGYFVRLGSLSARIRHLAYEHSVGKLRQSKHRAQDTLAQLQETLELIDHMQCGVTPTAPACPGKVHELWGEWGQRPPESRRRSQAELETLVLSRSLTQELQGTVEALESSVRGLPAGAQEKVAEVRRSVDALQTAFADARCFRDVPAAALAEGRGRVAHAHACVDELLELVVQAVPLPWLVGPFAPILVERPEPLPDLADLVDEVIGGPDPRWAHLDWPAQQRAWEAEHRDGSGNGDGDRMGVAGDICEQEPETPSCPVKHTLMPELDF
Target sequence (Q8WTS1 whole entry, looked up): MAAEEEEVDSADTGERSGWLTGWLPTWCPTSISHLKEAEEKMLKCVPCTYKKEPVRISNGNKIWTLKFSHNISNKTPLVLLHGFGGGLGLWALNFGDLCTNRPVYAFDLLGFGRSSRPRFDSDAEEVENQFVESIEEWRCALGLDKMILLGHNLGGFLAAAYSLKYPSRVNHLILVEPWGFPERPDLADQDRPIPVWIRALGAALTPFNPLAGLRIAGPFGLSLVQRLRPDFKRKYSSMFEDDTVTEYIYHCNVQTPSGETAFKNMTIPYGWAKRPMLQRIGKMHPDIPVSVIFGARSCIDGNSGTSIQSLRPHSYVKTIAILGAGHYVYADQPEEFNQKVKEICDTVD
Rtt109 Vps75 = blocks Candida albicans Rtt109/Vps75 acetyltransferase activity | purified Rtt109/Vps75, ThioGlo CoA-SH fluorescence, 4 h | inhibition, % at 34.9 µM | 0.16% of 330,000 active;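 active means inhibition of at least 50% in every replicate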
ALR H2O2 inh = inhibitors of human sulfhydryl oxidase ALR; P55789; purified ALR, DTT oxidation, H2O2 HRP-luminol luminescence; inhibition, % (concentration not given with the values); 3.8% of 290,000 active;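 active means mean replicate inhibition above about 79%, with every replicate also reaching it, limit read from the data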
PRMT1 inh = inhibitors of human PRMT1. Q99873. recombinant PRMT1, activity-based probe fluorescence polarization. inhibition, % at 2.79 µM. 1.3% of 370,000 active;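 active means inhibition above about 21% made by adding two undisclosed values, limit read from the data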
Numbers without * were called inactive. In the library only some 5.9% were active in any assay of this set; here they are far more common.

For O=C(CSc1n[nH]c(-c2ccncc2)n1)c1ccccc1 the results were rCAG RNA binder 0, LANA-H2A inh 0, ABHD5-PLIN5 inh -2, Rtt109 Vps75 -4, ALR H2O2 inh 26 and PRMT1 inh 2.
COC(=O)C1=C(Nc2ccccc2NC(=O)CCCC(=O)O)CSC1 was read as rCAG RNA binder 0, LANA-H2A inh 3, ABHD5-PLIN5 inh 1, Rtt109 Vps75 6, ALR H2O2 inh 18 and PRMT1 inh -3.
`Cc1onc(-c2ccccc2)c1C(=O)N1CCN(c2ccc([N+](=O)[O-])cc2)CC1` gave rCAG RNA binder 1, LANA-H2A inh 16*, ABHD5-PLIN5 inh 2, Rtt109 Vps75 -8 and PRMT1 inh -2.
Screening CCN(CC)CCCNC(=O)c1cc(-c2ccccc2)c(N2CCCCC2)s1 returned rCAG RNA binder 2, LANA-H2A inh 1, ABHD5-PLIN5 inh -5, Rtt109 Vps75 -4, ALR H2O2 inh 99* and PRMT1 inh 0.
Screening COc1ccc(-c2cn(Cc3ccc(C(N)=O)cc3)c(-c3ccncc3)n2)cc1 returned rCAG RNA binder -2, LANA-H2A inh -3, ABHD5-PLIN5 inh 7, Rtt109 Vps75 6, ALR H2O2 inh 98* and PRMT1 inh 1.
For CNC(=O)c1cc(Nc2nnc(-c3ccc(O)cc3)c3ccccc23)ccc1OC the results were rCAG RNA binder -1, LANA-H2A inh 1, ABHD5-PLIN5 inh 6, Rtt109 Vps75 26, ALR H2O2 inh 98* and PRMT1 inh 0.
For O=C(Nc1c(-c2ccc(C(F)(F)F)cc2)nc2ncccn12)c1ccccc1 the results were rCAG RNA binder 9 and PRMT1 inh 2.
Cc1csc(NC(=O)C2C3C=CC(O3)C2C(=O)O)n1 (stereo not given) was read as rCAG RNA binder 2, LANA-H2A inh -1, ABHD5-PLIN5 inh 1, Rtt109 Vps75 3, ALR H2O2 inh 98* and PRMT1 inh -1.
Screening COC1=C/C(=C/c2c(N)n3c(nc2=O)sc2cc(S(C)(=O)=O)ccc23)C=CC1=O returned rCAG RNA binder 27, LANA-H2A inh 4, ABHD5-PLIN5 inh 9, Rtt109 Vps75 3, ALR H2O2 inh 99* and PRMT1 inh 1.
`Cc1ccccc1C(=O)NCC(=O)NNC(=S)NC(=O)c1ccccc1C` gave rCAG RNA binder 1, LANA-H2A inh 0, ABHD5-PLIN5 inh -4, Rtt109 Vps75 3, ALR H2O2 inh 20 and PRMT1 inh 3.
Screening COc1cc(C(=O)NC2CCCCN(Cc3cccc(Cl)c3)C2=O)cc(OC)c1OC (stereo not given) returned rCAG RNA binder -4 and PRMT1 inh -2.
Screening Cc1cc(=O)n2[nH]c(-c3ccsc3-n3c(C)ccc3C)cc2n1 returned rCAG RNA binder 26, LANA-H2A inh -1, ABHD5-PLIN5 inh 7, Rtt109 Vps75 10, ALR H2O2 inh -3 and PRMT1 inh 15.
`Brc1ccc(C2=CC(c3cccs3)n3ncnc3N2)cc1` (stereo not given) gave rCAG RNA binder -216, LANA-H2A inh 59*, ABHD5-PLIN5 inh -7, Rtt109 Vps75 -47, ALR H2O2 inh 23 and PRMT1 inh 95*.
`COC(=O)[C@]12C[C@H](CC(=O)NCc3ccccc3)C(=O)N(CCC3=CCCCC3)C1=C[C@H](COCc1ccccc1)O[C@@H]2C` gave rCAG RNA binder 5 and PRMT1 inh 11.
`CCOC(=O)c1ccc(N=Nc2c(C)[nH]n(-c3ccccc3)c2=O)cc1` gave rCAG RNA binder -1, LANA-H2A inh 0, ABHD5-PLIN5 inh 0, Rtt109 Vps75 0, ALR H2O2 inh -9 and PRMT1 inh -4.
`O=C(CCCNc1ccccc1)N/N=C/c1cccs1` gave rCAG RNA binder 2, LANA-H2A inh -2, ABHD5-PLIN5 inh -5, Rtt109 Vps75 -2, ALR H2O2 inh 98* and PRMT1 inh 0.
`O=C(CSc1cccs1)Nc1cccc2ccccc12` gave rCAG RNA binder -2, ABHD5-PLIN5 inh 1, Rtt109 Vps75 0 and PRMT1 inh -2.
CCC(=O)c1ccc(OCc2ccc(C#N)cc2)cc1 was read as rCAG RNA binder -3, LANA-H2A inh 3, ABHD5-PLIN5 inh -6, Rtt109 Vps75 2, ALR H2O2 inh -3 and PRMT1 inh -1.
Screening Oc1ccc(N=Cc2ccc(O)c(O)c2)cc1 returned LANA-H2A inh -2, ABHD5-PLIN5 inh 20, Rtt109 Vps75 2 and ALR H2O2 inh 99*.
Screening CCOC(=O)C1(Cc2ccccc2)CCCCCC1=O (stereo not given) returned rCAG RNA binder 0, ABHD5-PLIN5 inh 2, Rtt109 Vps75 4 and PRMT1 inh 0.
Screening O=C(NCc1ccccn1)C(=O)NCC(c1ccco1)N1CCOCC1 (stereo not given) returned rCAG RNA binder -3, LANA-H2A inh 0, ABHD5-PLIN5 inh 1, Rtt109 Vps75 -1, ALR H2O2 inh -3 and PRMT1 inh 4.
`C=CCNC(=O)NCC1CCN(Cc2ccc(OC)cc2)CC1` gave rCAG RNA binder 1 and PRMT1 inh -1.
For COC(=O)C1=C(C)N(Cc2ccc(F)cc2)C(=S)NC1c1ccccc1 (stereo not given) the results were rCAG RNA binder 3 and PRMT1 inh 3.
Screening C[C@@H]1CN([C@@H](C)CO)C(=O)c2cc(Br)cnc2O[C@@H]1CN(C)Cc1ccccn1 returned rCAG RNA binder 0 and PRMT1 inh 3.
`O=C(c1ccccn1)N(Cc1cc2ccccc2[nH]c1=O)C1CCCCC1` gave rCAG RNA binder -6, LANA-H2A inh 4, ABHD5-PLIN5 inh 1, Rtt109 Vps75 -3, ALR H2O2 inh 2 and PRMT1 inh 1.
C[C@H](NC(=O)Cc1cccc2ccccc12)C(=O)NCc1ccccc1 was read as rCAG RNA binder -6, LANA-H2A inh 16*, ABHD5-PLIN5 inh -9, ALR H2O2 inh 2 and PRMT1 inh 8.
For COC(=O)COc1cccc2c(=O)n(CC(=O)N3CCCc4ccccc43)ccc12 the results were rCAG RNA binder 0, LANA-H2A inh -3, ABHD5-PLIN5 inh 3, Rtt109 Vps75 -3, ALR H2O2 inh 89* and PRMT1 inh -1.
Screening Cc1cccc(/C=N/NC(=O)c2ccc3c(c2)OCCO3)c1O returned rCAG RNA binder 10, LANA-H2A inh 5, ABHD5-PLIN5 inh -3, Rtt109 Vps75 -8, ALR H2O2 inh 14 and PRMT1 inh 6.

From PubChem
